Data on 40 molecules can be found in PubChem BioAssay (NCATS).

Records with an inconclusive call do not appear. Activity calls are given as the source filed them. The call rests on the fitted dose curve; in most records, active means well fitted inhibition curve with a large enough effect; inconclusive means small, poorly fitted or top-dose-only effect; inactive means no such curve, though single readings can be large or run the other way. Bridge positions count the residues as written; N and C are the ends. Square brackets hold non-standard residues; d marks the D form. Peptide text beside a SMILES is read from it. * marks the point of attachment. Octanoyl(6-Me) = CCC(C)CCCCC(=O)*; Dab = NCC[CH](N)C(=O)O
Potency means the concentration at half of the fitted maximal effect.

Sequence of Cytochrome P450 3A4 (Homo sapiens) (P08684 whole entry, looked up): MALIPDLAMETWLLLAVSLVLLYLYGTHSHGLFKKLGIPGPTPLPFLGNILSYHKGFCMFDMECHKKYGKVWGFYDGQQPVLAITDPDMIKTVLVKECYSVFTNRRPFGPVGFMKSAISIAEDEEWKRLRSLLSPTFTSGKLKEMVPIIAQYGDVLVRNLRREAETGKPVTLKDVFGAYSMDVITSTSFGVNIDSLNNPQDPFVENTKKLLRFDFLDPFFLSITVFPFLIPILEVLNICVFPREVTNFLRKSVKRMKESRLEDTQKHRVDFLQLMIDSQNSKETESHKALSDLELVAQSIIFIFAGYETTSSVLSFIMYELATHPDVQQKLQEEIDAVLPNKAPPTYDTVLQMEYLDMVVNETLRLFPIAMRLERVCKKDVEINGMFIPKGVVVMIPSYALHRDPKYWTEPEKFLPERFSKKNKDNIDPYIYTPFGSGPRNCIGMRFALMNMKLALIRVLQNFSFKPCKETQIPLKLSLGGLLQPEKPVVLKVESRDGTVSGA

This experiment has as its target Cytochrome P450 3A4 (Homo sapiens) (UniProt P08684). The experiment in a line: qHTS Assay for Inhibitors and Substrates of Cytochrome P450 3A4 (AID 884). Further: nearly all actives have a fitted effect of over 50% in size. Conditions: recombinant CYP3A4, Luciferin-PPXE luminescence; series mostly up to 57.1 µM. As for the experimental part: NIH Molecular Libraries Screening Centers Network [MLSCN]
NIH Chemical Genomics Center [NCGC]
The P450 gene superfamily is involved in the metabolism and clearance of xenobiotics. This assay used human CYP3A4 to measure the dealkylation of luciferin-6' phenylpiperazinylyl (Luciferin-PPXE; […]) to luciferin. The luciferin is then measured by luminescence after the addition of a luciferase detection reagent. Luciferin-PPXE concentration in the assay was equal to its KM for CYP3A4. Inhibitors and some substrates limit the production of luciferin, and decrease measured luminescence.
NCGC Assay Protocol Summary:
Two uL of enzyme and substrate mix (final concentrations: 20nM CYP3A4, 25uM Luciferin-PPXE, 200mM KPO4) were dispensed into a white, solid bottom 1536-well microtiter plate. 23nL of compound was transferred by a pin tool. The plate was incubated at RT for 10 min. Two uL of an NADPH regeneration solution (Promega supplied reagent) was dispensed and the reaction was allowed to continue for 60 min at RT. Then the reaction was stopped by reconstituted luciferin detection buffer. After another 20 min of incubation the plate was read on the ViewLux (Perkin Elmer) at 60 sec exposure and 2x2 binning. This protocol was carried out with Promega-Glo reagents and further information can be found at http://www.promega.com/tbs/tb325/tb325.pdf. Data were normalized to the to AC100 inhibition (57 uM ketoconazole).
Keywords: P450, CYP3A4, Luciferase, MLSMR, MLSCN, NIH Roadmap, qHTS, NCGC
(In general: In qHTS, concentration-response curves come from the screen itself.)
In the case of `COc1ccc(/C=C/c2cc(OC)cc(=O)o2)cc1`, the Potency entry is “inactive”.

Take `C=CC(=C)CCC=C(C)C`: the Potency result is “inactive”.

Take `CN(C)c1ccc(-c2cncnc2NCCN2CCOCC2)cc1`: the Potency is 3.16 µM (active).

On to `COc1ccc2[nH]cc(CCNc3ncnc4ccc(-c5cccc(C#N)c5)cc34)c2c1`, for which the Potency is 2.51 µM (active).

Turning to `CC(=O)OC/C=C(\C)CCC=C(C)C`, the Potency result is “inactive”.

For the molecule `CC12CCC(CC1=O)C2(C)C` (stereo not given), the Potency result is “inactive”.

Regarding `CCCCCCCCCCCCCCC1CO1` (stereo not given), the Potency entry is “inactive”.

With `Cc1cnc(CNc2ncnc3ccc(-c4ccccc4Cl)cc23)cn1`, the Potency was 2.51 µM (active).

As for `COc1ccc2c(=O)c(OC)c(-c3ccccc3)oc2c1`, the Potency was 10 µM (active).

For `COc1ccc2c(c1)OCC(Cc1ccc(OC)c(OC)c1)C2=O` (stereo not given), the Potency was 15.8 µM (active).

Turning to `FC(F)(F)c1ccccc1-c1nc(NCc2cccnc2)c2ccccc2n1`, the Potency is 2 µM (active).

Take `CC1=C2[C@H](/C=C(\C)C(=O)O)CC[C@@H](C)[C@H]2CC1`: the Potency result is “inactive”.

With `Cc1cnc(CNc2ncnc3ccc(-c4ccccc4C)cc23)cn1`, the Potency is 3.98 µM (active).

For the molecule `COc1ccc(-c2oc3ccc(C)cc3c(=O)c2O)cc1OC`, the Potency was 3.98 µM (active).

Regarding `CS(=O)(=O)Nc1cccc(-c2nc(Nc3ccncc3)c3ccccc3n2)c1`, the Potency is 3.98 µM (active).

With `C=Cc1ccccc1Cl`, the Potency entry is “inactive”.

For the molecule `CCCCCCCCCCCCC[N+](C)(C)Cc1ccccc1`, the Potency entry was “inactive”.

With `Cc1cccc([N+](=O)[O-])c1C`, the Potency entry is “inactive”.

For the molecule `Cn1c(N)c(C(=O)COC(=O)c2cc(-c3ccco3)nc3ccccc23)c(=O)n(C)c1=O`, the Potency is 25.1 µM (active).

For `O=C1C=C(NCCc2cc(Br)c(O)c(Br)c2)C(=O)c2ncccc21`, the Potency was 3.16 µM (active).

For `CCC(O)OC(O)CC` (stereo not given), the Potency entry is “inactive”.

Turning to `CC(C)=CCc1c(O)cc(O)c2c1O[C@H](c1ccccc1)CC2=O`, the Potency is 12.6 µM (active).

As for `O=[N+]([O-])c1cccc(Cl)c1Cl`, the Potency entry is “inactive”.

Regarding `Cc1ccccc1C`, the Potency entry was “inactive”.

Regarding `O=C(c1cnccn1)N1CCC[C@@]2(CCN(c3cccc(-c4ccccc4)c3)C2)C1`, the Potency is 3.98 µM (active).

For the molecule `COc1ccccc1-c1ccc2ncnc(N3CCOCC3)c2c1`, the Potency was 6.31 µM (active).

For the molecule `Nc1nc(-c2ccc(Cl)c(Cl)c2)c(-c2ccncc2)s1`, the Potency was 0.794 µM (active).

Consider `Cc1ccc(N)c([N+](=O)[O-])c1`, for which the Potency entry was “inactive”.

For `Cc1ccccc1-c1ccc2ncnc(-n3ccnc3)c2c1`, the Potency was 0.501 µM (active).

Turning to `c1ccc2scnc2c1`, the Potency result is “inactive”.

For the molecule `O=S(=O)(O)C1CCNCC1`, the Potency result is “inactive”.

Consider `Cc1cccc(CNc2ncncc2-c2ccccc2C)c1`, for which the Potency was 0.398 µM (active).

For the molecule `CN(C)c1nc(-c2cccc(NS(C)(=O)=O)c2)nc2ccccc12`, the Potency is 6.31 µM (active).

For the molecule `Clc1cc(Cl)c(Cl)cc1Cl`, the Potency result is “inactive”.

As to `COc1cccc(-c2nc(NC3CC3)c3ccccc3n2)c1`, the Potency is 1.26 µM (active).

With `CN(Cc1ccco1)c1cc(-c2ccc3c(c2)OCO3)ncn1`, the Potency is 3.98 µM (active).

Regarding `CN(Cc1ccco1)c1ncnc2ccc(-c3cccc(NS(C)(=O)=O)c3)cc12`, the Potency was 5.01 µM (active).

As for `COc1ccccc1CNc1ncncc1-c1ccccc1Cl`, the Potency is 0.199 µM (active).

With `CCC(C)CCCCC(=O)NC(CCN)C(=O)NC(C(=O)NC(CCN)C(=O)NC1CCNC(=O)C(C(C)O)NC(=O)C(CCN)NC(=O)C(CCN)NC(=O)C(CC(C)C)NC(=O)C(Cc2ccccc2)NC(=O)C(CCN)NC1=O)C(C)O` (stereo not given) ({Octanoyl(6-Me)}-[Dab]T[Dab][Dab][Dab]FL[Dab][Dab]T; lactam 4-C; configuration not given here), the Potency entry was “inactive”.

Turning to `COc1ccc(Oc2ncc3nc(CCc4ccccc4)c(=O)n(CCC#N)c3n2)cc1`, the Potency is 1.58 µM (active).
